Data as given in PubChem BioAssay (NCI).
Values joined by “and” are separate entries in the source; they are usually repeats but may differ in a detail not shown here. Equal entries are not always repeated. Compounds without any hit were thinned out: in the full panel of roughly 83,000, 20% have a hit.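 For each line, cells grew in 96-well plates with the test compound present at a single concentration for 48 hours.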 Active and inactive are the calls of the source. The calls were made as follows: active = growth percent below 10; inactive = the rest.

Assays:
Assay in all cases: NCI-60 one-dose screen, 48 h (100 = growth as untreated, 0 = no growth, -100 = all killed)
Conditions in all cases: 10 µM unless noted
[1] = test system: SR leukemia
[2] = test system: RPMI-8226 leukemia
[3] = test system: OVCAR-8 ovarian
[4] = test system: OVCAR-5 ovarian
[5] = test system: OVCAR-4 ovarian
[6] = test system: SK-OV-3 ovarian
[7] = test system: IGROV1 ovarian
[8] = test system: HS 578T breast
[9] = test system: NCI/ADR-RES ovarian
[10] = test system: OVCAR-3 ovarian

Measured: growth

Cn1cc(-c2nn3cc(-c4ccncc4)nc3s2)c2cc(F)ccc21
active: [1] 1.87%
inactive: [2] 55.3% | [3] 58.6% | [4] 100% | [5] 72.8% | [6] 92.7% | [7] 64.9% | [8] 86.7% | [9] 78.7%

CC1=C(SCC(=O)OCCCCCC(C)C)C(=O)c2ccccc2C1=O
inactive: [1] 83.7% | [2] 61% | [3] 92.1% | [4] 113% | [5] 70.1% | [6] 104% | [7] 79.8% | [10] 74% | [8] 91.8% | [9] 100%

COc1ccc(/C=N/NC(=O)c2c(N)nn(C)c2Nc2ccccc2)cc1
inactive: [1] 18.9% | [2] 61.6% | [3] 70.8% | [4] 76.9% | [5] 87% | [6] 49.6% | [7] 39.6% | [8] 38.1% | [9] 33%

CCCCCCN1C=C/C(=C\C(=O)n2ccc3ccccc32)c2ccccc21
inactive: [1] 54.3% | [2] 12.7% | [3] 73.8% | [4] 90.9% | [5] 33.3% | [6] 59.9% | [7] 42.9% | [10] 58.4% | [8] 84.9% | [9] 84.7%

COc1ccc(C(C)=C(c2ccc(OCCN3CCCCCC3)cc2)c2ccc(OCCN3CCCCCC3)cc2)cc1
active: [1] -12.1% | [2] -44.9% | [3] 0.8% | [5] -66.7% | [7] -67.9% | [10] -47.2% | [8] -52.1% | [9] -60%
inactive: [4] 22.9% | [6] 72.9%

Cc1ccc(C(=O)CSc2nc3ccccc3c(=O)n2C)cc1
inactive: [1] 81.5% | [2] 63.8% | [3] 94.4% | [4] 105% | [5] 52.4% | [6] 87.4% | [7] 71.1% | [10] 94.2% | [8] 94.6% | [9] 90%

CCCc1cc2cc(-n3nc(CC)c4c3CC(C)(C)CC4=O)cc(NC3CCC(O)CC3)c2c(=O)[nH]1 (centres undefined)
inactive: [2] 12.4% | [3] 21.9% | [4] 35.2% | [5] 64.9% | [6] 27.2% | [7] 25.4% | [10] 46.7% | [8] 16.1% | [9] 39.9%
active: [1] 0.947%

Clc1ccc2[nH]cc(-c3cncn3CCc3ccc4c(c3)OCO4)c2c1
inactive: [1] 62.1% | [2] 42.5% | [3] 76% | [4] 76.2% | [5] 33% | [6] 81% | [7] 76.8% | [10] 67.6% | [8] 69.7% | [9] 78.6%

Cc1ccc2c(n1)C(=O)C(Cl)=C(Nc1cccc(C(=O)OC(C)(C)C)c1)C2=O
active: [1] 5.81%
inactive: [2] 28% | [3] 87.3% | [4] 130% | [5] 65.7% | [6] 97.2% | [7] 88.2% | [10] 37.5% | [8] 102% | [9] 93.9%

COc1cc2cc(Oc3ccc(NC(=O)c4cc(C(F)(F)F)cc(C(F)(F)F)c4)cc3)c(C)nc2cc1OCCN1CCOCC1
inactive: [1] 20.6% | [2] 24.6% | [3] 80.1% | [4] 95.7% | [5] 48.8% | [6] 87.5% | [7] 85.6% | [10] 78.9% | [8] 36.7% | [9] 62.4%

COc1ccc(-c2c3c(cn2Cc2cccc(OC)c2)-c2oncc2CCC3)cc1
inactive: [1] 89.2% | [2] 93.6% | [3] 98.5% | [4] 108% | [5] 100% | [6] 98.3% | [7] 94.3% | [8] 101% | [9] 97%

CN(C)S(=O)(=O)c1ccc(-c2nc(C(Cl)Cl)nc3cc(-c4ccc(F)cc4)nn23)cc1
inactive: [4] 18.3% | [5] 21.1% | [8] 20.3%
active: [1] 8.24% | [2] 7.75% | [3] 2.7% | [6] 0.219% | [7] 0.61% | [10] 8.15% | [9] 3.66%

CCC1=Cc2c(OC)cccc2OC12C=Cc1c(OC)cccc1O2 (centres undefined)
active: [9] -24.2%
inactive: [1] 15.2% | [2] 25.2% | [3] 24.3% | [4] 36.5% | [5] 76.7% | [6] 56.5% | [7] 29.8% | [8] 28.4%

CC1=C(C)C(=O)C(Nc2ccc3c(c2)OCCO3)=C(Br)C1=O
inactive: [1] 77.6% | [2] 100% | [3] 100% | [4] 108% | [5] 66.8% | [6] 93.9% | [7] 102% | [10] 109% | [8] 97.3% | [9] 97.3%

C/C=C/CC(C)C(O)[C@H](NC(=O)[C@@H]1CCCN1C(=O)[C@](C)(CC)NC(=O)CCCCCCCCC)C(=O)N[C@@](C)(CC)C(=O)N[C@@H](CCC(N)=O)C(=O)N[C@H](CCC(N)=O)C(=O)NC(C)(C)C(=O)NC(C)(C)C(=O)N[C@@H](CCC(N)=O)C(=O)N[C@H](CC(C)C)C(=O)N[C@H](CO)CC(C)C (some centres undefined)
inactive: [5] 86.8% and 43.1% | [6] 107% and 19.3%
71% (inactive) and -92% (active): [4]
71.4% (inactive) and -70.3% (active): [9]
42.1% (inactive) and -54.9% (active): [3]
12.6% (inactive) and 1.7% (active): [1]
50.5% (inactive) and -38.3% (active): [2]
active: [10] 7.49% | [8] 6.26% and -64.4%
52.1% (inactive) and -14.1% (active): [7]

O=C(CCCCCCNC(=O)C(O)(O)C(F)(F)F)Nc1ccc(Br)cc1
active: [1] 8.58% | [3] 7.83% | [4] 5.89% | [6] -13.4% | [10] -12.8%
inactive: [2] 20.7% | [5] 28.5% | [7] 15.7% | [8] 15.7% | [9] 16.9%

CCCCCCCCCC(=O)NC(C)(C)C(=O)N1CCC[C@H]1C(=O)N[C@@H](CC(C)C)C(=O)N[C@@](C)(CC)C(=O)N[C@@H](CCC(N)=O)C(=O)N[C@H](CCC(N)=O)C(=O)NC(C)(C)C(=O)NC(C)(C)C(=O)N[C@@H](CCC(N)=O)C(=O)N[C@H](CC(C)C)C(=O)N[C@H](CO)CC(C)C
-70.9% (active) and 19.4% (inactive): [6]
-20.8% (active) and 50.4% (inactive): [5]
active: [1] -77.5% and 1.34% | [2] -67.5% and -26% | [3] -86.4% and -49.5% | [4] -97.7% and -82.4% | [7] -87% and 5.72% | [10] -23.8% | [8] -71.3% and -59% | [9] -83% and 0.971%

O=S(=O)(Oc1ccc(-c2cn3ccoc3n2)cc1)C1CCCCC1
inactive: [1] 85.6% | [2] 93.3% | [3] 100% | [4] 102% | [5] 107% | [6] 102% | [7] 108% | [8] 102% | [9] 97.8%

O=c1[nH][nH]c(-c2ccc(F)cc2)c1-c1nc2ccccc2s1
inactive: [1] 103% | [2] 97.4% | [3] 100% | [4] 95.9% | [5] 106% | [6] 88.6% | [7] 86.8% | [10] 108% | [8] 96.9% | [9] 86.8%

Cc1cc(C)cc(NC2=C(Cl)C(=O)c3nc(C)ccc3C2=O)c1
active: [2] -15.1% | [5] -5.74% | [7] -62.1% | [10] -0.41%
inactive: [1] 41% | [3] 73.1% | [4] 92.7% | [6] 107% | [8] 11.1% | [9] 65.6%

C=C1CCc2nc(SCC(=O)O)ccc2N1
inactive: [1] 115% | [2] 114% | [3] 105% | [4] 97.1% | [5] 104% | [6] 98.8% | [7] 104% | [10] 117% | [8] 101% | [9] 98.8%

O=C(Nc1ccccc1)Nc1nc2ccc([N+](=O)[O-])cc2[nH]1
inactive: [1] 70.4% | [2] 46.1% | [3] 66.9% | [4] 75.2% | [5] 23.5% | [6] 73.4% | [7] 45.9% | [10] 38.3% | [8] 75.5% | [9] 69.1%

CC1=C(C)C(=O)C(Nc2cccc(C(=O)OC(C)(C)C)c2)=CC1=O
inactive: [1] 81.8% | [2] 75.8% | [3] 82.2% | [4] 98.3% | [5] 34.9% | [6] 90.5% | [7] 72.9% | [8] 79.4% | [9] 76%
active: [10] 6.18%

COc1cc2c3c(cc4c5c(ccc4c3c1OC)OCO5)N(CCN(C)C)C2=O
active: [1] -1.44% | [2] -21.7% | [3] 9.28% | [4] -6.73% | [5] -4.27% | [6] 2.24% | [7] -11.3% | [10] 0.51% | [8] -8.56% | [9] 4.67%

CNC(=O)Nc1ccc(Nc2cc(-c3ccc(-n4cccn4)cc3)[nH]n2)c(C)c1
inactive: [1] 89% | [2] 93.3% | [3] 102% | [4] 111% | [5] 102% | [6] 107% | [7] 108% | [8] 116% | [9] 99.8%
